From PubChem BioAssay
IL-1B inflam inh: qHTS for Inhibitors of Inflammasome Signaling: IL-1-beta AlphaLISA Primary Screen. THP-1 LPS/ATP IL-1B secretion, AlphaLISA, 16 h; active compounds read low. activity change, % at 57.5 µM. 4.7% of 360,000 active. AID 743279, 2014; in the data active = activity change below about -50%; inconclusive = mostly about -30% to -49%
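THP-1 cells pretreated 1 hr with compounds (up to 57.5 uM final), then stimulated with LPS (250 ng/mL final) plus ATP (1.25 mM final); secreted IL-1B measured by AlphaLISA after 16 hr, decreased signal indicating inhibition.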
SW480 rerep: A quantitative high throughput screen for small molecules that induce DNA re-replication in SW480 colon adenocarcinoma cells; 1.8% of 340,000 active; SW480 DNA re-replication, Hoechst DNA content imaging, 48 h; Potency, µM (doses to about 46.1 µM), most hits filed as activators; also: nearly all actives have a fitted effect of over 55% in size
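Image-based read-out: total Hoechst fluorescence of nuclei (405 nm excitation, 500-530 nm emission), with hits raising the fraction of high-intensity nuclei. SW480 colon cells incubated 48 hr with compounds at 37 C.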
RORgamma inh: qHTS for inhibitors of ROR gamma transcriptional activity. Nuclear receptor ROR-gamma (Mus musculus), P51450. Drosophila S2 Gal4-RORgamma UAS-luciferase reporter, 20 h. Potency, µM (top dose mostly 53.6 µM), actives largely listed as inhibitors. 5.4% of 310,000 active. AID 2551, 2010; also: nearly all actives have a fitted effect of over 60% in size
Target sequence (P51450 whole entry, looked up, the tested form may be a part): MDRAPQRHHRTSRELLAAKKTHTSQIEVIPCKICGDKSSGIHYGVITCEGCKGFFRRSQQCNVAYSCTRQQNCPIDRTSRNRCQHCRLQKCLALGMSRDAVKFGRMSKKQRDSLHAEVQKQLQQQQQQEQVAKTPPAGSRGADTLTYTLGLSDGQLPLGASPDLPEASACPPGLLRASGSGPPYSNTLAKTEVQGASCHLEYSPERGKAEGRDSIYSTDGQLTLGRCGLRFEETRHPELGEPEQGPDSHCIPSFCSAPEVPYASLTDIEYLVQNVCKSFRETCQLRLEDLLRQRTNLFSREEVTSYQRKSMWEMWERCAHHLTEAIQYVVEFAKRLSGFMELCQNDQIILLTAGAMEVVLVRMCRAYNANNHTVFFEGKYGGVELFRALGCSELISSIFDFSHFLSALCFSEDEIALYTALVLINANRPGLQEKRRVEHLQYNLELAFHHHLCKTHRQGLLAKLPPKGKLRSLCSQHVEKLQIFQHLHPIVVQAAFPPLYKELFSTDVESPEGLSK
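A Gal4/UAS one-hybrid system in insect cells: metallothionein-promoter Gal4–ROR gamma fusion plus Photinus luciferase reporter. Copper sulfate 700 uM final, 20 hr ambient incubation, luminescent detection after 10 min with reagent.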
VP16 counter: VP16 counterscreen qHTS for inhibitors of ROR gamma transcriptional activity | 3.5% of 310,000 active | Potency, µM (top dose mostly 53.6 µM), usual class: inhibitors | Drosophila S2 Gal4-VP16 UAS-luciferase, luminescence, 20 h;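 also: Gal4-VP16 expression switched on by copper sulfate through the metallothionein promoter; nearly all actives have a fitted effect of over 50% in size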
MCF10A rerep: A quantitative high throughput screen for small molecules that induce DNA re-replication in MCF 10a normal breast cells; MCF 10A DNA re-replication, Hoechst nuclear intensity, 48 h; Potency, µM (top dose mostly 46.1 µM), usual class: activators; 2.9% of 350,000 active; also: nearly all actives have a fitted effect of over 50% in size
A number is an active result; – = inactive; ? = inconclusive; · = not tested or not shown; [ ] = remark or other dose. The list is not random: actives were taken first. Their share in the collection is about 11%. Unless noted, calls follow the shape of the dose curve; as a rule, active = well fitted curve in the direction sought with a large enough effect; inconclusive = small, poorly fitted or top-dose-only effect, or another doubt; inactive = no such curve, though single readings can be large; an effect the other way counts as inactive or inconclusive.

SMILES	IL-1B inflam inh	SW480 rerep	RORgamma inh	VP16 counter	MCF10A rerep
CCS(=O)(=O)Nc1ccc(C2=NN(C(=O)c3ccco3)C(c3ccc(Cl)o3)C2)cc1 (stereo unspecified)	-62.8	–	·	·	–
C[C@@H]1CN([C@@H](C)CO)C(=O)CCCn2cc(nn2)CO[C@H]1CN(C)C(=O)c1ccc2ccn(C)c2c1	–	·	·	·	·
O=C(CC[C@H]1O[C@@H](n2ccc(=O)[nH]c2=O)[C@H](O)[C@@H]1O)NCCc1c[nH]c2ccccc12	–	·	·	·	·
COc1ccc(/C=C2/CCCC(C(=O)C(F)(F)F)=C2O)cc1OC	?	–	17.8µM	?	?
CCN(c1ccc(OC)cc1)S(=O)(=O)c1nnc(NC(=O)CC(C)C)s1	-53	–	–	–	–
O=C(Cc1cccs1)NCc1ccco1	–	–	–	–	–
Cc1c(NC(=O)c2ccccc2NC(=O)COc2ccccc2)cccc1C(=O)O	–	–	7.9µM	13µM	–
COc1ccccc1N1CCN(Cc2ccc(Br)o2)CC1	–	–	–	20µM	–
Cc1ccc(-c2cc(-c3cccc(F)c3)n[nH]2)c(O)c1	–	–	11µM	10µM	?
Nc1cc(Cl)nc(N/N=C/c2c(O)ccc3ccccc23)n1	–	?	0.63µM	11µM	–
Cc1ccc(C)c(-c2ccc(=O)n(Cc3cccc(Br)c3)n2)c1	-98	–	–	–	?
Cc1cccc(/C=N/Nc2ccc3ccccc3n2)c1	-75	–	2.8µM	6.3µM	21µM
COCCN(CCOC)c1nc(C)nc2c1nc(-c1ccccc1)n2CC1CCN(C)CC1	·	·	–	–	·
CCCCNC(=O)C1(C)CCN1C(=O)c1cccc(OC(C)=O)c1C (stereo unspecified)	–	·	·	·	·
COc1cc(CNc2ccc3[nH]c(=O)[nH]c3c2)cc(Br)c1OCc1ccccc1F	-60	?	–	–	?
O=C(CCN1C(=O)S/C(=C\c2ccccc2)C1=O)N1CCOCC1	-80.1	–	·	·	–
O=C1c2cccc(OCc3ccc(F)cc3)c2CCN1Cc1ccc(F)cc1	-67.8	–	?	?	20.6µM
Nc1ccc2c(Cl)cc(Cl)cc2c1	–	·	·	·	·
CCCOc1ccc(NC(=O)CC2C(=O)N(c3ccc(OCC)cc3)C(=S)N2C2CC2)cc1 (stereo unspecified)	–	?	?	?	–
N#CC1=C2SCN(c3ccccc3)CN2C(=O)CC1c1ccccc1Cl (stereo unspecified)	–	–	?	?	–
Cc1cc(NC(=O)CCCS(=O)(=O)c2nc(-c3cccs3)cc(C(F)(F)F)n2)no1	-69.5	?	5.62µM	0.891µM	4.11µM
COC(=O)C/C=C\[C@@H](C)[C@@H](/C=N\OC[C@@H]1O[C@H](c2ccccc2)C=C[C@@H]1Oc1ccc(OC)cc1)OC	·	·	–[10 µM]	–[10 µM]	·
CCN(CC)[C@@H](C)CN1c2ccccc2Sc2ccccc21	·	–	–[2.98 µM]	–	–
Fc1cccc(NC(=S)N2CCCCC2)c1	–	–	12.6µM	?	–
CC(=O)N1CCN(Cc2nc3cc([N+](=O)[O-])ccc3n2C)CC1	–	2.9µM	–	–	–
SMILES	IL-1B inflam inh	SW480 rerep	RORgamma inh	VP16 counter	MCF10A rerep
O=C(O)C(SC(C(=O)O)c1ccccc1)c1ccccc1 (stereo unspecified)	–	–	·	·	–
COc1ccc(O)c(/C=N/Nc2nc(C)cc(-c3ccccc3)n2)c1	–	–	·	·	?
CC1(C)N=C(N)N=C(N)N1c1ccc(Oc2ccc(Cl)cc2)c(Cl)c1	-86.0	–	–	–	–
O=C(Nc1ccccc1C(=O)Nc1nnc(C(F)(F)F)s1)c1ccccc1	·	–	4.47µM	5.01µM	?
Cc1cccc(NC(=O)CSCC(=O)N(C)CCOc2ccc(Cl)cc2)c1	?	–	·	·	?
COc1ccc(NS(=O)(=O)c2cccc(C(=O)NNC(=O)c3ccccc3OC)c2)cc1	–	–	·	·	–
CCC(=O)CC	·	·	–	–	·
COc1ccc([C@H]2C[C@H](n3cc(COC(=O)c4ccccc4)nn3)[C@@H](O)CN2C(=O)c2cccs2)cc1	–	·	·	·	·
COc1ccc(/C=N/n2c(COc3ccccc3)n[nH]c2=S)cc1OC	–	–	5µM	–	–
CC1(C)CC(=O)C2=C(C1)c1c(ccc3ncccc13)NC2c1cccs1 (stereo unspecified)	–	?	–[10 µM]	–	9.2µM
COc1ccc([C@H]2CC(=O)C=C(c3ccc(Cl)c(C(F)(F)F)c3)C2)cc1OC	-56	–	·	·	?
O=C(NCCc1c[nH]c2ccccc12)Nc1ccccc1	–	–	–	–	–
COc1ccccc1C1CC(=O)Nc2cc3c(cc21)OCCO3 (stereo unspecified)	–	2.06µM	–	11.2µM	3.66µM
C(=NNC1=NCCN1)c1ccnc2ccccc12	-103.3	·	·	·	·
O=C(CC(=O)NCc1cccnc1)NCc1cccnc1	–	–	–	–	–
COC(=O)C1=C(C)N(C)C(=O)NC1c1c(O)ccc2ccccc12 (stereo unspecified)	–	–	–	–	–
Cc1sc2nc(CN3CCCCC3)nc(Cl)c2c1C	-102.6	?	–	–	?
N#Cc1c(-c2cccnc2)c2c([nH]c1=S)CCCC2	–	–	11µM	–	–
Cc1csc(=O)n1CC(=O)OCC(=O)c1c(N)n(C)c(=O)n(C)c1=O	–	–	·	·	–
O=C(NNC(=S)Nc1ccccc1C(F)(F)F)c1cccnc1	–	–	–	–	–[9.22 µM]
Nc1c(C(=O)c2ccc(Br)cc2)oc2ccccc12	–	–	–	–	?
CC(C)C(NC(=O)c1ccc(F)cc1)C(=O)N1CCN(C(=O)c2ccco2)CC1 (stereo unspecified)	–	–	·	·	–
COC(=O)C1=C(C)NC(=O)/C1=C\c1cc(C)n(-c2c(C)cccc2C)c1C	–	?	–	–	5.8µM
O=c1c2c3c(sc2n(CCN2CCCCC2)c(=O)n1Cc1ccco1)CCCCC3	–	?	–	–	13µM
CN(C)c1ncc(C2=C(Cl)C(=O)C(N3CCCC3)=C(Cl)C2=O)s1	-103.8	9.2µM	·	·	?
Cc1onc(-c2ccccc2Cl)c1-c1nc(-c2ccccn2)no1	–	–	–	–	?
O=C(NCc1ccc(Cl)cc1)C1CCC(=O)N(C2CCCCCC2)C1 (stereo unspecified)	–	–	–	–	–
